Screening results from PubChem BioAssay.
CYP2C19 activ – increases human CYP2C19 enzyme activity; AID 1025; 96,000 tested, under 10 active; recombinant CYP2C19, luciferin-H EGE luminescence; stronger effect = higher value; 0 = fully inhibited enzyme, 1 = untreated enzyme; P33261; activation factor at 5 µM;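 active means activation factor of at least 2 at 5 µM in the primary screen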;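 further: 0 = wells with 2.5 mM tranylcypromine and 1 = vehicle-only wells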
CYP2C9 inhib – inhibitors of human CYP2C9; CYP2C9 Supersomes, luciferin-H conversion, luminescence; inhibition, % at 5 µM; 20% of 96,000 active; AID 777;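 active means blocking of liver enzyme CYP2C9 beyond about 50% at 5 µM, limit read from the data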
sEH inhibitor – inhibitors of human soluble epoxide hydrolase | P34913 | recombinant human sEH enzymatic activity assay | inhibition, % at 2 µM | 0.34% of 91,000 active | AID 707; in the data active means inhibition above about 80%
Target sequence (P34913 whole entry, looked up): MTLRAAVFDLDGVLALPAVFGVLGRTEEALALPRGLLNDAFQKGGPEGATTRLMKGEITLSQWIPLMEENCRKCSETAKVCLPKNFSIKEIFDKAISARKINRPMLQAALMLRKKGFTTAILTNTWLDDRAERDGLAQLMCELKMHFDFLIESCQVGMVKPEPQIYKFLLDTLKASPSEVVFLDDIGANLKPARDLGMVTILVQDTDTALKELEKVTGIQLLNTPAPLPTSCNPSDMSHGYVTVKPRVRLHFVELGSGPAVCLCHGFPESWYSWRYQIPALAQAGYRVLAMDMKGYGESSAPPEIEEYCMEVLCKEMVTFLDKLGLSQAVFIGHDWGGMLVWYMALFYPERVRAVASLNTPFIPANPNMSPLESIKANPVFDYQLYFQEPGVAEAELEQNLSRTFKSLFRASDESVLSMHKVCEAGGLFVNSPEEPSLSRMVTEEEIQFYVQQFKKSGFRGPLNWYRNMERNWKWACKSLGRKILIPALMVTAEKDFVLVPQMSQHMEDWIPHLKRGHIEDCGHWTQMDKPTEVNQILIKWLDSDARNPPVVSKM
CYP2C9 activ – increases human cytochrome P450 2C9 activity | P11712 | recombinant CYP2C9, luciferin-H conversion, luminescence; stronger effect = higher value; factor 1 = untreated enzyme, 0 = blocked | activation factor at 5 µM | 1.4% of 96,000 active;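 active means activation factor of 2 or more for CYP2C9 at a 5 µM dose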;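 further: 0 = sulfaphenazole-blocked wells and 1 = vehicle-only wells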
CYP2C19 inh – inhibitors of human CYP2C19; 21% of 96,000 active; P33261; inhibition, % at 5 µM; AID 778; CYP2C19 Supersomes, luciferin-H EGE luminescence, 30 min;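 active means CYP2C19 inhibition above a set limit at 5 µM in the primary screen, cut at about 50% in these data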;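 further: plate controls were negative control wells for no effect and 2.5 mM tranylcypromine positive control for full effect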
sEH act – soluble epoxide hydrolase (human) activation; AID 717; purified human sEH enzymatic activity, activator screen; activation, % at 2 µM; 0.04% of 91,000 active; P34913; in the data active means activation above about 37%
Active calls of the source: *; / = not tested or not shown. In the library only some 27% were active in any assay of this set; here they are far more common.

SMILES	CYP2C19 activ	CYP2C9 inhib	sEH inhibitor	CYP2C9 activ	CYP2C19 inh	sEH act
CCNc1c2c3c(cccc3n(C)c1=O)C(=O)c1ccccc1-2	0.8	53*	/	0.5	18	/
Cc1ccc(N=Nc2c(N)[nH]n3c(=O)c4c(nc23)CCCC4)cc1	1.1	-13	4	1.1	-12	-2
O=C(COc1ccccc1Cl)Nc1nc(-c2cccs2)cs1	0.6	82*	14	0.2	41	-13
Cc1cc(C)n(-c2nc3c(c(=O)[nH]c(=O)n3C)n2Cc2cccc(Br)c2)n1	0.4	46	-3	0.5	55*	2
CCOC(=O)c1c(NC(=O)CN(CC)CC)sc2c1CCC2	0.9	52*	/	0.5	12	/
COc1cccc(C(=O)OCc2ccccc2C#N)c1O	0.1	76*	9	0.2	92*	-10
CC(C)(C)c1cccc(OCCCSc2ncccn2)c1	1	1	-2	1	-3	1
CC(/C=N\NC(=O)c1cccnc1)c1ccccc1 (configuration not stated)	/	/	62	/	/	-61
Cc1ccc(/C=C(\C#N)C(=O)Nc2c(C)cccc2C)s1	0.9	64*	12	0.4	13	-10
O=S(=O)(NC1CCCCCCC1)c1cccs1	0.5	49	-32	0.5	54*	31
O=C(O)c1cccc(NC(=O)C23CC4CC(C2)CC(n2cnc(Cl)n2)(C4)C3)c1	0.4	71*	-1	0.3	62*	2
COc1ccc(Br)cc1/C=N/NC(=O)c1nc(-c2ccccc2)n2c1CCCCC2	0.4	45	10	0.5	60*	-9
CC1CCN(S(=O)(=O)c2ccc(S(=O)(=O)N3CCCN(Cc4ccccc4)C3)cc2)CC1	/	/	0	/	/	3
Cn1cccc1Cc1nnc(SCC(=O)Nc2ccc3c(c2)OCCO3)n1CCc1ccccc1	0.5	38	12	0.6	48	-9
COc1ccc(C(CC(=O)NCCCN2CCOCC2)NS(=O)(=O)c2ccc(C)cc2)cc1 (configuration not stated)	1.1	-12	-4	1.1	-11	4
COc1cccc(OCCSc2nnc3sc4ccccc4n23)c1	0.5	-85	0	1.9	50*	-2
CCc1nc(SCC(=O)O)c(C#N)cc1C	1.1	-12	-3	1.1	-12	1
CCCCSc1nc2c(c(=O)[nH]c(=O)n2C)n1CCc1ccccc1	1	2	/	1	0	/
CCN1C(=O)C2(/C(=C(\O)c3ccc4c(c3)OCCO4)C(=O)C(=O)N2CCCOC)c2ccccc21 (configuration not stated)	1.1	2	-4	1	-12	1
CC(Cc1cccs1)NC(=O)Nc1ccc(Cl)cc1 (configuration not stated)	0.3	30	87*	0.7	68*	-86
Cc1ccc(NC(=S)NCCC(c2ccccc2)c2ccccc2)c(C)c1	0.4	59*	60	0.4	61*	-58
C=CCc1ccccc1OCC(O)CN1CCN(c2ccc(OC)cc2)CC1 (configuration not stated)	0.5	8	/	0.9	50*	/
O=C(NCc1ccc2c(c1)OCO2)C1CCCN1C(=O)Nc1cccc(F)c1 (configuration not stated)	/	/	-12	/	/	13
COc1ccc(C(=O)NC(=S)NCc2ccccc2)cc1	1	-3	-17	1	4	16
Cc1ccc2c(c1)c1c(n2CC(O)Cn2c(C)nc3ccccc32)/C(=N\O)CCC1 (configuration not stated)	0.5	96*	-8	0	54*	5
SMILES	CYP2C19 activ	CYP2C9 inhib	sEH inhibitor	CYP2C9 activ	CYP2C19 inh	sEH act
O=C(NC1CCCCCC1)C1CCN(S(=O)(=O)c2ccc(F)cc2)CC1	1	-3	/	1	4	/
CCCS/C(N)=N/N=C/c1ccccc1O	0.2	59*	-10	0.4	79*	10
O=C(NCc1ccco1)c1ccc(Br)c(S(=O)(=O)N2CCCCC2)c1	0.7	37	12	0.6	34	-11
CCCOC(=S)N/C(=N\S(=O)(=O)c1ccccc1)c1ccccc1	0.6	67*	-4	0.3	37	4
COc1ccc(S(=O)(=O)Cc2ccc(C(=O)N3CCN(c4ccccc4)CC3)o2)cc1	0.7	66*	/	0.3	28	/
CCOC(=O)C1CCCN(C(=O)C2CCCN(S(C)(=O)=O)C2)C1 (configuration not stated)	1.1	-7	-5	1.1	-6	2
Cc1ccc(OCC(O)CN2C(=O)NC(C)(C)C2=O)cc1C (configuration not stated)	0.2	29	-2	0.7	84*	1
O=C(Nc1cccc2nsnc12)c1ccc(-c2ccc(Br)cc2)o1	1.1	-2	-6	1	-8	8
CCNS(=O)(=O)c1cc(OC)ccc1OC	0.1	90*	-5	0.1	85*	4
CCOC(=O)CSc1nnc([C@@H](NC(=O)OC(C)(C)C)C(C)C)o1	0.9	2	-7	1	6	7
O=C1CC(C(=O)Nc2nccs2)C(c2ccccc2)O1 (configuration not stated)	0.1	60*	/	0.4	87*	/
O=C(CSc1ncnc2sc3c(c12)CCCCC3)NCc1ccco1	0.7	31	16	0.7	34	-17
Nc1nc(-c2ccc3ccccc3c2)c(C2(O)C(=O)Nc3c(Br)cc(F)cc32)s1 (configuration not stated)	0.1	-12	7	1.1	92*	-8
O=S(=O)(NCCOC12CC3CC(CC(C3)C1)C2)c1cccc2nsnc12	0	-31	-6	1.3	97*	9
O=[N+]([O-])c1ccccc1/C=N/N1CCN(c2ccc(Cl)cc2)CC1	0.6	-48	17	1.5	36	-14
COc1ccc(OC)c(-n2nnnc2SCC(=O)Nc2ccc3c(c2)OCCO3)c1	0.7	42	15	0.6	33	-16
CC(=O)Nc1ccc(S(=O)(=O)N2CCN(C34CC5CC(CC(C5)C3)C4)CC2)cc1	1	14	18	0.9	4	-18
CCc1cccc2c(C(=O)CSc3nnc(-c4ccoc4C)n3C)c[nH]c12	0.3	53*	2	0.5	65*	-2
CC1Cc2cc(/C(O)=C3\C(=O)C(=O)N(CCN(C)C)C3c3ccccc3F)ccc2O1 (configuration not stated)	1	-5	-10	1.1	-4	8
O=C(CSc1nc(-c2ccco2)cc(C(F)(F)F)n1)NCCc1ccccc1	0.8	30	8	0.7	16	-5
CC1(C)Cc2nc3sc4c(SCC(=O)NCc5ccco5)ncnc4c3cc2CO1	0.5	64*	16	0.4	46	-13
CC(C)CC(OC(=O)c1nsc(Cl)c1Cl)C(=O)NCc1cccs1 (configuration not stated)	/	/	3	/	/	0
CN(C)c1ncc(S(=O)(=O)c2ccc(Cl)cc2)c(-c2ccc(Cl)cc2Cl)n1	0.2	38	-3	0.6	81*	5
O=C(CN1C2=NCCN2c2ccccc21)c1ccco1	1.1	-7	15	1.1	-7	-17
